In PubChem BioAssay (NCATS):
A number with no mark means an inactive call. Inconclusive results are not listed. Activity calls are given as the source filed them. Unless noted, calls come from the whole dose curve; as a rule, active = well fitted inhibition curve with a large enough effect; inconclusive = small, poorly fitted or top-dose-only effect; inactive = flat fitted curve, though single readings scatter.

Key:
[1] = Drug repurposing screens with cells derived from glioblastoma tumor samples (AID 1345199); details: GBM patient neurospheres viability, ATP luminescence, 48 h; note: nearly all actives have a fitted effect of over 40% in size; note: potency is the fitted concentration of half-maximal effect; for activity, negative = cell killing: % is set by controls: 0 for no effect and ±100 for the full control effect
Outline: (§1)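 Four patient lines of CD133+ GBM neurospheres were screened at several concentrations; hits were retested in those lines plus three slower-growing GBM lines, using 48-hour treatment and ATP-based viability.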

astro = control astrocytes; test: as above; details: viability, ATP luminescence, 48 h; series mostly up to 45.9 µM
Outline: as §1

[2] = molecular target: Nuclear receptor subfamily 1 group I member 2 (Rattus norvegicus) (UniProt Q9R1A7); test: qHTS assay for small molecule activators of the rat pregnane X receptor (rPXR) signaling pathway (AID 651751; call rule not given here; note: 0% is about no effect); details: rPXR reporter cells, luciferase (One-Glo), 24 h
[3] = at 45.9 µM (top of the series), tumour line B
[4] = at 45.9 µM (top of the series), tumour line D
[5] = at 46.1 µM (top of the series), tumour line C

Sequence of Nuclear receptor subfamily 1 group I member 2 (Rattus norvegicus) (Q9R1A7 whole entry, looked up): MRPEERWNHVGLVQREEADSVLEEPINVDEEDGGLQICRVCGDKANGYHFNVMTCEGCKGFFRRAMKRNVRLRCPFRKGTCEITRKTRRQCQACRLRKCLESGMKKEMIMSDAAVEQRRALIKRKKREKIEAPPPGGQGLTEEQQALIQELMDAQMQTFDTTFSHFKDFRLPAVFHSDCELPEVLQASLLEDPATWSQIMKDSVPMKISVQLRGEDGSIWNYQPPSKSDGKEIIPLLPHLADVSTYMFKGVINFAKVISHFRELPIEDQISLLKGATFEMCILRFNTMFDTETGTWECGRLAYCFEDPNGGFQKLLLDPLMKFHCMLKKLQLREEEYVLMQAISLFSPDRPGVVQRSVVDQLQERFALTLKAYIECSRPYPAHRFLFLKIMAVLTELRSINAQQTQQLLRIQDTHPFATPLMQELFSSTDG

Compound | activity, negative = cell killing [1, 3] | activity, negative = cell killing [1, 4] | activity, negative = cell killing [1, 5] | Potency (astro) | max response [2]
CCCCCCCCCCCCCCCCCC(=O)OC[C@@H](O)[C@H]1OC[C@H](O)[C@H]1O | 3.83% | 2.86% | -1.68% | inactive | 2.96%
CC(C)(C)NCC(O)c1ccc(O)c(CO)n1 (stereo not drawn) | -4.38% | 7.95% | -15% | inactive | –
CC[C@H]1OC(=O)[C@H](C)[C@@H](O[C@H]2C[C@@](C)(OC)[C@@H](O)[C@H](C)O2)C(C)[C@@H](O[C@@H]2O[C@H](C)C[C@H](N(C)C)[C@@H]2O)[C@](C)(OC)C[C@@H](C)C(=O)[C@H](C)[C@@H](O)[C@]1(C)O (stereo partly drawn) | -10.3% | -27.7% | 2.27% | inactive | –
c1ccc2c(c1)OCC(CN1CCCCC1)O2 (stereo not drawn) | 0.315% | -10.7% | -13% | inactive | –
CC[C@@H](C(=O)[C@@H](C)[C@@H](O)[C@H](C)[C@@H]1O[C@@H]([C@@H](CC)C(=O)O)CC[C@@H]1C)[C@H]1O[C@]2(C=C[C@@H](O)[C@]3(CC[C@@](C)([C@H]4CC[C@](O)(CC)[C@H](C)O4)O3)O2)[C@H](C)C[C@@H]1C | – | – | – | 7.94 µM (active) | –
